In general, inhibition refers to the relative decrease from the control value, in per cent.

Potency and affinity values are given separately. Active and inactive are the calls of the source.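 The calls were made as follows: active = a dose-response curve fit returns a half-maximal inhibitory concentration, extrapolated values included; inactive = the fit returns no such concentration.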

For this test, the target named is HMG-CoA reductase [Enterococcus faecalis] (UniProt Q9FD70). The experiment in a line: class II HMG-CoA reductase inhibition potency – biochemical, Enterococcus faecalis, confirmation (AID 1233).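 Also: 0% = full reaction carrier wells and 100% = background wells lacking mevalonate.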 To be noted: purified E. faecalis HMGR, NADPH absorbance 340 nm kinetics; series mostly up to 100 µM; inhibition: at the top concentration.
Turning to `CN(C)CCCNC(=O)c1cc(C(=O)C2CCCCC2)c[nH]1`, the “inhibition” value was -3.15% (inactive). Take `Cc1noc(C)c1CSc1nc2sc(C)c(C)c2c(=O)n1C1CCCC1`: the “inhibition” value is -0.73% (inactive). For the compound `COc1ccccc1N1CCN(CC(=O)c2c(N)n(C)c(=O)n(C)c2=O)CC1`, the “inhibition” value was -3.15% (inactive). With `CCOC(=O)/C(C#N)=C/c1ccc(SC)cc1`, the “inhibition” value was -12.1% (inactive). For the compound `COc1cccc(CNC(=O)CCS(=O)(=O)c2cccs2)c1`, the “inhibition” value is 0.24% (inactive). Regarding `Nc1ccc(C(=O)Nc2ccc(OC(F)(F)C(F)F)c(NC(=O)c3ccc(N)cc3)c2)cc1`, the “inhibition” value is -4.86% (inactive). Take `COc1ccc(N=C2C(=O)Nc3ccccc32)cc1`: the “inhibition” value was -0.06% (inactive). As for `FC(F)(F)c1cnc(Oc2ccc(-c3nnco3)cc2)c(Cl)c1`, the “inhibition” value is -1.62% (inactive).

Turning to `O=C1NCCCC1C(=O)Nc1ccccc1C(F)(F)F` (configuration not stated), the “inhibition” value was -6.64% (inactive).

On to `CC(=O)c1ccc(N2CCN(C(=O)Cc3n[nH]c(=O)c4ccccc34)CC2)cc1`, for which the “inhibition” value was -5.17% (inactive).

For the compound `COc1ccc(S(=O)(=O)N2CC=C(C(=O)Nc3ccc(NC(C)=O)cc3)CC2)cc1`, the “inhibition” value was -6.83% (inactive). Take `Cc1nn2c(C(F)(F)F)cc(-c3ccc(Cl)cc3)nc2c1C(=O)N1CCOCC1`: the “inhibition” value was -4.39% (inactive).

As to `CC1CCCC(NC(=O)CN(C)S(=O)(=O)c2cnc[nH]2)C1C` (configuration not stated), the “inhibition” value was -7.41% (inactive). For the compound `O=C(CCc1nc2ccccc2c(=O)[nH]1)N1CCN(C/C=C/c2ccccc2)CC1`, the “inhibition” value is -4.71% (inactive).

In the case of `COc1ccc(CNC(=O)C2CCCN2S(=O)(=O)c2ccc(Cl)cc2)cc1` (configuration not stated), the “inhibition” value is -4.97% (inactive). Turning to `CC(C)CNC(=O)CSc1ccc(Cl)cc1`, the “inhibition” value was -5.13% (inactive).

In the case of `Cc1ccccc1NC(=O)Cn1c(CCC(=O)O)ccc1-c1cccs1`, the “inhibition” value was -2.46% (inactive). In the case of `CCOC(=O)C1(O)CC(C)=NN1C(=O)c1cccc(Br)c1` (configuration not stated), the “inhibition” value is -8.26% (inactive). As to `Cc1cc(=O)[nH]c(N/N=C/c2ccc(N(C)C)cc2)n1`, the “inhibition” value was -14.6% (inactive). For the compound `O=C(N/N=C/c1ccc(OC(F)F)cc1OC(F)F)c1cccc(S(=O)(=O)N2CCOCC2)c1`, the “inhibition” value was -0.17% (inactive). As for `COc1ccccc1-c1c(C(F)(F)F)oc2cc(OC(=O)c3cccc([N+](=O)[O-])c3C)ccc2c1=O`, the “inhibition” value is -3.18% (inactive). Regarding `Cc1cccc(C(=O)NC2CCN(C(=O)Nc3ccccc3C)CC2)c1`, the “inhibition” value was -0.56% (inactive). On to `CC1=CC(C)C(C(=O)O)C(C(=O)O)C1` (configuration not stated), for which the “inhibition” value is -2.81% (inactive). For the compound `O=[N+]([O-])c1ccc(C(=Nc2cccc3ccccc23)N2CCOCC2)cc1`, the “inhibition” value is -4.3% (inactive).

Turning to `O=[N+]([O-])c1ccc(N2CCCCC2)c(-c2nn[nH]n2)c1`, the “inhibition” value was -1.68% (inactive). `C=CCNC(=O)C(=O)NN=C1CCN(C)CC1`: the “inhibition” value is -0.09% (inactive). In the case of `Cn1c(SCC(=O)N2CCCC2)nnc1-c1ccc(S(=O)(=O)N2CCCC2)cc1`, the “inhibition” value is -0.88% (inactive). In the case of `COc1cc(S(=O)(=O)Nc2ccccc2C)ccc1NC(=O)c1ccncc1`, the “inhibition” value was -5.86% (inactive). Take `O=C(Cc1ccc2c(c1)CCCC2)Nc1ccccc1Cl`: the “inhibition” value was 2.77% (inactive). With `CCCCC(=O)Nc1cc(OCC)c(NC(=S)NC)cc1OCC`, the “inhibition” value was -3.85% (inactive).

With `CCc1c(C#N)c(N)nc(SCC(=O)OCc2ccccc2)c1C#N`, the “inhibition” value is -7.46% (inactive). As to `Cc1cccc(-n2nc(C)cc2N)c1`, the “inhibition” value was -1.66% (inactive). In the case of `Cc1[nH][nH]c(=O)c1C(c1c(C)[nH][nH]c1=O)c1cn(Cc2ccc(Cl)c(Cl)c2)c2ccccc12` it was -7.14% (inactive); in that of `Cn1c(SCC(=O)N2CCCC2=O)nnc1-c1ccccc1F`, -0.06% (inactive); in that of `NNC(=O)C1CC1c1ccc(Cl)cc1` (configuration not stated), -8.07% (inactive). For `CCOC(=O)c1c(C)nc2ccc(C)cn12`, the “inhibition” value is -4.75% (inactive). In the case of `CN(C)C(CNC(=O)CCOc1ccccc1)c1ccco1` (configuration not stated), the “inhibition” value was -5.01% (inactive).

These data come from PubChem BioAssay AID1233 (SRMLSC, 2008).
